In PubChem BioAssay (NCATS):
Several values for one entry are separate records, joined by “and”; a condition that tells them apart may be missing. Equal values may be shown once. Inconclusive results are not listed. Activity calls are given as the source filed them. The call rests on the fitted dose curve; in most records, active means well fitted curve in the direction sought with a large enough effect; inconclusive means small, poorly fitted or top-dose-only effect, or another doubt; inactive means no such curve, though single readings can be large; an effect the other way counts as inactive or inconclusive.

Key:
[1] = qHTS assay for measurement of the activity of small molecule inhibitors on Zika virus induced Caspase-3 activity in human iPSC derived neural progenitor cells (hNPCs) (AID 1224857); details: hNPCs ZIKV-induced caspase-3/7, Caspase-Glo luminescence, 6 h; series mostly up to 45.7 µM; further: % of control where 0% means no effect; nearly all actives have a fitted effect of over 65% in size
In short: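 Pretreat hNPCs with compound 1 h; infect ZIKV 2 FFU/cell; 6 h 37 C, 5% CO2; Caspase-Glo 3/7, 30 min RT; luminescence; normalize to no-virus and virus-only wells.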

[2] = qHTS assay for measurement of the activity of small molecule inhibitors on Zika virus induced Caspase-3 activity in human astrocytoma cells (AID 1224859); details: SNB-19 ZIKV-induced caspase-3/7, luminescence, 6 h; series mostly up to 45.7 µM;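 further: plate controls were ZIKV-infected untreated cells for no effect and uninfected cells for full effect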
In short: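 Human SNB-19 astrocytoma cells in RPMI 1640 with 10% FBS receive compound one hour ahead of Zika virus at 2 FFU/cell. After 6 h infection, caspase-3/7 activity is detected by Caspase-Glo luminescence.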

[3] = qHTS assay to identify small molecule inhibitors of chordoma cells - UCH-1 (AID 1259355); details: UCH-1 chordoma viability, CellTiter-Glo, 48 h, combination, with auranofin plus four topoisomerase inhibitors; series mostly up to 46.1 µM; further: nearly all actives have a fitted effect of over 55% in size; further: potency means the concentration at half of the fitted maximal effect; on activity, negative = inhibition: on the % scale 0 is the no-effect control and ±100 the full control effect
In short: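 Screening used approved and investigational drugs in 15-point titration against 800 seeded cells per well. A fixed combination of auranofin with camptothecin, doxorubicin, rubitecan and topotecan followed compound addition, and growth was scored by CellTiter-Glo after 48hr.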

[4] = qHTS assay to identify small molecule inhibitors of chordoma cells - UCH-2 (AID 1259356); details: UCH-2 chordoma viability, CellTiter-Glo ATP luminescence, 48 h; series mostly up to 46.1 µM; further: on the % scale 0 is the no-effect control and ±100 the full control effect

Cc1cc(N)c2ccccc2[n+]1CCCCCCCCCC[n+]1c(C)cc(N)c2ccccc21
inactive: outcome [1] | outcome [2] | Potency [3] | outcome [4]

N=c1c[n+](N2CCOCC2)[n-]o1
inactive: outcome [1] | outcome [2]

COc1cc(C(=O)N2CCOCC2)cc(OC)c1OC
inactive: outcome [1] | outcome [2] | Potency [3] | outcome [4]

CNCC(O)c1ccc(O)c(O)c1 (centres undefined)
inactive: outcome [1] | outcome [2]

NC(N)=NCCC[C@H](N)C(=O)O
inactive: outcome [1]

CN(C)CCOC(C)(c1ccccc1)c1ccccn1 (centres undefined)
inactive: outcome [1] | outcome [2]

CC(C)(C)[C@]1(O)CCN2C[C@H]3c4ccccc4CCc4cccc(c43)[C@@H]2C1
inactive: outcome [1] | outcome [2]

CN(C)CCC=C1c2ccccc2CCc2ccccc21
inactive: outcome [1]

C[C@@H](O)[C@H](N)C(=O)O
inactive: outcome [1] | outcome [2] | Potency [3] | outcome [4]

CN(C)CCCN1c2ccccc2CCc2ccccc21
inactive: outcome [1]

CC[C@H]1CN2CCc3cc(OC)c(OC)cc3[C@@H]2C[C@@H]1C[C@H]1NCCc2cc(OC)c(OC)cc21
inactive: outcome [1] | outcome [2]

CC1=C(CC(=O)O)c2cc(F)ccc2/C1=C\c1ccc(S(C)(=O)=O)cc1
inactive: outcome [1] | outcome [2]

CC/C=C(\C(=O)N[C@@H]1C(=O)N2C(C(=O)OCOC(=O)C(C)(C)C)=C(COC(N)=O)CS[C@H]12)c1csc(N)n1
inactive: outcome [1] | outcome [2]

CC(C)(C(=O)O)c1ccc(C(O)CCCN2CCC(C(O)(c3ccccc3)c3ccccc3)CC2)cc1 (centres undefined)
inactive: outcome [1] | outcome [2]

CCN(CC)CCOC(=O)C1(C2CCCCC2)CCCCC1
inactive: outcome [1] | outcome [2]

CC(C)C(=O)c1c(C(C)C)nn2ccccc12
inactive: outcome [1] | outcome [2]

Nc1cc(=O)[nH]c(N)n1
inactive: outcome [1] | outcome [2]

CC(=O)Oc1ccc(C2(c3ccc(OC(C)=O)cc3)C(=O)Nc3ccccc32)cc1
active: Potency [3] 3.55 µM and 3.98 µM
inactive: outcome [1] | outcome [2]

CCN(CC)CCNC(=O)c1c(C)[nH]c(/C=C2\C(=O)Nc3ccc(F)cc32)c1C
inactive: outcome [1] | outcome [2] | Potency [3]

CC(=O)OCC(=O)[C@@]1(O)CC[C@H]2[C@@H]3CCC4=CC(=O)CC[C@]4(C)[C@H]3C(=O)C[C@@]21C
inactive: outcome [1]

C[C@]12CC[C@@H]3c4ccc(O)cc4CC[C@H]3[C@@H]1CCC2=O
inactive: outcome [1] | outcome [2]

O=c1cc[nH]c(=O)[nH]1
inactive: outcome [1] | outcome [2] | Potency [3] | outcome [4]

CCOC(CN1CCN(CC(C)C(=O)c2ccccc2)CC1)c1ccccc1 (centres undefined)
inactive: outcome [1] | outcome [2] | Potency [3] | outcome [4]

CCCOC(=O)c1ccccc1
inactive: outcome [1] | outcome [2] | Potency [3] | outcome [4]

CN(C)CC[C@@H](c1ccc(Cl)cc1)c1ccccn1
inactive: outcome [1]

C[C@H](NC(CCc1ccccc1)C(=O)O)C(=O)N1CCC[C@H]1C(=O)O (some centres undefined)
inactive: outcome [1] | outcome [2]

CC(C)(C)c1onc(OCP(=O)(O)O)c1CC(N)C(=O)O (centres undefined)
inactive: outcome [1]

CC(C)NC[C@H](O)c1ccc(O)c(O)c1
inactive: outcome [1] | outcome [2]

NC1CCN(c2cccc(Cl)n2)CC1
inactive: outcome [1] | outcome [2] | Potency [3] | outcome [4]

CCC(=O)Nc1ccc(O)cc1
inactive: outcome [1] | outcome [2] | Potency [3] | outcome [4]

CC(C)c1c(C(=O)Nc2ccccc2)c(-c2ccccc2)c(-c2ccc(F)cc2)n1CC[C@@H](O)C[C@@H](O)CC(=O)O
inactive: outcome [1] | outcome [2]

C[C@@H]1CCN(C(=O)[C@H](CCCN=C(N)N)NS(=O)(=O)c2cccc3c2NC[C@H](C)C3)[C@@H](C(=O)O)C1
inactive: outcome [1] | outcome [2] | Potency [3] | outcome [4]

CNC(=O)Oc1ccc2c(c1)[C@]1(C)CCN(C)[C@@H]1N2C
inactive: outcome [1] | outcome [2] | Potency [3] | outcome [4]

COc1ccc2[nH]c(S(=O)Cc3ncc(C)c(OC)c3C)nc2n1 (centres undefined)
inactive: outcome [1] | outcome [2] | Potency [3] | outcome [4]

c1ccc(CN(CC2=NCCN2)c2ccccc2)cc1
inactive: outcome [1] | outcome [2] | Potency [3] | outcome [4]

CCCCN(CCCC)CC(O)c1cc(Cl)cc2c1-c1ccc(Cl)cc1/C2=C/c1ccc(Cl)cc1 (centres undefined)
inactive: outcome [1] | outcome [2] | Potency [3] | outcome [4]

CC(O)CN(CCN(CC(C)O)CC(C)O)CC(C)O (centres undefined)
inactive: outcome [1] | outcome [2] | Potency [3] | outcome [4]

CCCCC(CC)COC(=O)c1ccccc1O (centres undefined)
inactive: outcome [1] | outcome [2] | Potency [3] | outcome [4]

Cc1c(Cl)cccc1Nc1ccccc1C(=O)O
inactive: outcome [1] | outcome [2] | Potency [3] | outcome [4]

O=c1cc[nH]c(=S)[nH]1
inactive: outcome [1] | outcome [2] | Potency [3] | outcome [4]

CCCCOC(=O)c1ccc(O)cc1
inactive: outcome [1] | outcome [2] | Potency [3] | outcome [4]

N[C@H]1C(O)O[C@H](CO)[C@@H](O)[C@@H]1O (some centres undefined)
inactive: outcome [1] | outcome [2] | Potency [3] | outcome [4]

Cc1ccc2nc(N)[nH]c(=O)c2c1Sc1ccncc1
inactive: outcome [1] | outcome [2] | Potency [3] | outcome [4]

Cc1cc(C(C#N)c2ccc(Cl)cc2)c(Cl)cc1NC(=O)c1cc(I)cc(I)c1O (centres undefined)
inactive: outcome [1] | outcome [2] | Potency [3] | outcome [4]

CCOC(=O)c1ccc(O)cc1
inactive: outcome [1] | outcome [2] | Potency [3] | outcome [4]

CCN(CC)C(=O)Nc1ccc(OCC(O)CNC(C)(C)C)c(C(C)=O)c1 (centres undefined)
inactive: outcome [1] | outcome [2] | Potency [3] | outcome [4]

COc1ccc2c(c1)C(=O)N(CCc1ccc(S(=O)(=O)NC(=O)NC3CCCCC3)cc1)C(=O)C2(C)C
inactive: outcome [1] | outcome [2] | Potency [3] | outcome [4]

CC(C)(C)NCC(O)COc1ccc(NC(=O)NC2CCCCC2)cc1 (centres undefined)
inactive: outcome [1] | outcome [2] | Potency [3] | outcome [4]

CCCc1c(OCCCCc2nn[nH]n2)ccc(C(C)=O)c1O
inactive: outcome [1] | outcome [2] | Potency [3] | outcome [4]

C=CCn1c(=O)n([C@@H]2O[C@H](CO)[C@@H](O)[C@H]2O)c2nc(N)[nH]c(=O)c21
inactive: outcome [1] | outcome [2] | Potency [3] | outcome [4]

CN(C)CCCO[C@@H]1[C@H]2OC(C)(C)O[C@H]2O[C@@H]1C(O)CO (some centres undefined)
inactive: outcome [1] | outcome [2] | activity, negative = inhibition [3] -7.27% [at 1.88 µM] | outcome [4]

NS(=O)(=O)c1cc2c(cc1Cl)NC(CSCc1ccccc1)=NS2(=O)=O
inactive: outcome [1] | outcome [2] | Potency [3] | outcome [4]

NC(=O)NNc1ccccc1
inactive: outcome [1] | outcome [2] | Potency [3] | outcome [4]

CC1=C(CC(=O)O)c2cc(F)ccc2/C1=C\c1ccc(S(C)=O)cc1 (centres undefined)
inactive: outcome [1] | outcome [2] | Potency [3] | outcome [4]

C[C@@H]1CN(c2c(F)c(F)c3c(=O)c(C(=O)O)cn(C4CC4)c3c2F)C[C@H](C)N1
inactive: outcome [1] | outcome [2] | Potency [3] | outcome [4]

CCOc1ccc2ccccc2c1C(=O)N[C@@H]1C(=O)N2[C@@H]1SC(C)(C)[C@@H]2C(=O)O
inactive: outcome [1] | outcome [2] | Potency [3] | outcome [4]

O=C(O)Cc1sc(-c2ccccc2)nc1-c1ccc(Cl)cc1
inactive: outcome [1] | outcome [2] | Potency [3] | outcome [4]

CCCCN(CCCC)CCCOC(=O)c1ccc(N)cc1
inactive: outcome [1] | outcome [2] | Potency [3] | outcome [4]

Cc1cc2nc3c(=O)[nH]c(=O)nc-3n(C[C@H](O)[C@H](O)[C@H](O)CO)c2cc1C
inactive: outcome [1] | outcome [2] | Potency [3] | outcome [4]

C/C(=C(\CCOP(=O)(O)O)SC(=O)c1ccccc1)N(C=O)Cc1cnc(C)nc1N
inactive: activity change, negative = inhibition [1] 4.2% [at 4.53 µM] | activity change, negative = inhibition [2] 26.7% [at 4.53 µM] | Potency [3] | outcome [4]

CN1CCN(C2Cc3ccccc3Sc3ccc(Cl)cc32)CC1 (centres undefined)
inactive: outcome [1] | outcome [2] | Potency [3] | outcome [4]

O=c1cc(CO)occ1O
inactive: outcome [1] | outcome [2] | Potency [3] | outcome [4]

NC(=O)NC(=O)Cc1ccccc1
inactive: outcome [1] | outcome [2] | Potency [3] | outcome [4]

CN1[C@@H]2CC[C@H]1CC(OC(=O)C(O)c1ccccc1)C2 (some centres undefined)
inactive: outcome [1] | outcome [2] | Potency [3] | outcome [4]

CCCCCCCCCCCCOS(=O)(=O)O
inactive: outcome [1] | outcome [2] | Potency [3] | outcome [4]

O=C(CCCN1CCN(c2ccccn2)CC1)c1ccc(F)cc1
inactive: outcome [1] | outcome [2] | Potency [3] | outcome [4]

CC(C)(C)C(=O)C(Oc1ccc(Cl)cc1)n1ccnc1 (centres undefined)
inactive: outcome [1] | outcome [2] | Potency [3] | outcome [4]

Nc1nc2c(ncn2CCC(CO)CO)c(=O)[nH]1
inactive: outcome [1] | outcome [2] | Potency [3] | outcome [4]

CN1CCOC(c2ccccc2)c2ccccc2C1 (centres undefined)
inactive: outcome [1] | outcome [2] | Potency [3] | outcome [4]

COc1ccc(Cl)cc1C(=O)NCCc1ccc(S(=O)(=O)NC(=O)NC2CCCCC2)cc1
inactive: outcome [1] | outcome [2] | Potency [3] | outcome [4]

NC(CSCC(=O)O)C(=O)O (centres undefined)
inactive: outcome [1] | outcome [2] | Potency [3] | outcome [4]

C[C@](N)(Cc1ccc(O)cc1)C(=O)O
inactive: outcome [1] | outcome [2] | Potency [3] | outcome [4]

COCCOC(=O)C1=C(C)NC(C)=C(C(=O)OC/C=C/c2ccccc2)C1c1cccc([N+](=O)[O-])c1 (centres undefined)
inactive: outcome [1] | outcome [2] | Potency [3] | outcome [4]

CC(C)(C)C(=O)NCCCC(=O)O
inactive: outcome [1] | outcome [2] | Potency [3] | outcome [4]

CC(COc1ccccc1)NC(C)C(O)c1ccc(O)cc1 (centres undefined)
inactive: outcome [1] | outcome [2] | Potency [3] | outcome [4]

C[C@H]1O[C@@H](n2cc(F)c(=O)[nH]c2=O)[C@H](O)[C@@H]1O
inactive: outcome [1] | outcome [2] | Potency [3] | outcome [4]

Nc1ccc(S(=O)(=O)Nc2ccc(Cl)nn2)cc1
inactive: outcome [1] | outcome [2] | Potency [3] | outcome [4]

CCCn1cnc2c1c(=O)n(CCCCC(C)=O)c(=O)n2C
inactive: outcome [1] | outcome [2] | Potency [3] | outcome [4]

O=C(O)c1ccccc1-c1ccc(C(F)(F)F)cc1
inactive: outcome [1] | outcome [2] | Potency [3] | outcome [4]

O=C(O)c1ccccc1O
inactive: outcome [1] | outcome [2] | Potency [3] | outcome [4]

Cc1cccc(C)c1NC(=O)CN(CC(=O)O)CC(=O)O
inactive: outcome [1] | outcome [2] | Potency [3] | outcome [4]
